Compound activity from PubChem.
Compounds with a hit are over-represented: about 6.8% of the library has one in this group of screens.
PINK1 expr mod = changes PINK1 expression | PINK1 immunofluorescence, high-content cytometry, 24 h | Potency, µM (top dose mostly 76.6 µM), usual class: activators | 410,000 compounds, 0.2% hits | AID 624263; active means well fitted activation curve with a large enough effect; inconclusive means small, poorly fitted or top-dose-only effect; cell line not stated here; further: nearly all actives have a fitted effect of over 65% in size
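Stable cell line treated 24 h with compounds at 5 concentrations (CCCP controls), then fixed and immunostained for PINK1 plus nuclear and cell stains; PINK1 immunofluorescence quantified by laser-scanning microplate cytometry.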
SW480 rereplic = inducers of DNA re-replication in SW480 colon cancer cells. 340,000 compounds, 1.8% hits. AID 624297. Potency, µM (top dose mostly 46.1 µM), hits mostly activators. SW480 DNA re-replication, Hoechst DNA content imaging, 48 h; further: nearly all actives have a fitted effect of over 55% in size
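Treated cells incubate 48 hr (37 C, 5% CO2), are stained 40 min with Hoechst, and nuclear fluorescence is enumerated; a rise in nuclei with high DNA signal marks re-replication.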
KB-V1 cytotox = KB-V1 MDR subline cytotoxicity. Potency, µM (doses to about 46.1 µM), actives largely listed as cytotoxic. KB-V1 MDR cells viability, CellTiter-Glo, 72 h. 400,000 compounds, 3.4% hits; further: nearly all actives have a fitted effect of over 60% in size
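qHTS viability screen in drug-selected KB-V1 MDR cells: 72 h compound treatment at 37 degrees C, ATP luminescence end point.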
KB-3-1 cytotox = kills parental KB-3-1 adenocarcinoma cells. KB-3-1 viability, CellTiter-Glo ATP luminescence, 72 h. Potency, µM (highest dose often 46.1 µM), usual class: cytotoxic. 400,000 compounds, 1.4% hits. AID 1347075; further: nearly all actives have a fitted effect of over 60% in size
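Using CellTiter-Glo luminescence, growth of non-resistant KB-3-1 adenocarcinoma cells is assessed 72 h after pin-tool compound addition at 37 °C. Normalized responses across the concentration series yield fitted curves.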
MCF10A rerep = inducers of DNA re-replication in MCF 10A breast cells; 350,000 compounds, 2.9% hits; Potency, µM (doses to about 46.1 µM), hits mostly activators; MCF 10A DNA re-replication, Hoechst nuclear intensity, 48 h; further: nearly all actives have a fitted effect of over 50% in size
PTAP TSG101 blk = blocks PTAP/TSG101 interaction to inhibit HIV-1 budding | Fluorescence polarization, FITC-PTAP peptide / Tsg101 binding | Potency, µM (highest dose often 115 µM), hits mostly inhibitors | 340,000 tested, under 10 active; active means well fitted inhibition curve with a large enough effect in the main read-out, with a control signal flat, not every such curve was filed as active; inconclusive means small, poorly fitted or top-dose-only effect, or effect the other way, or a change in a side signal; inactive means no such curve, though single readings can be large or run the other way
Target sequence (Q99816 whole entry, looked up): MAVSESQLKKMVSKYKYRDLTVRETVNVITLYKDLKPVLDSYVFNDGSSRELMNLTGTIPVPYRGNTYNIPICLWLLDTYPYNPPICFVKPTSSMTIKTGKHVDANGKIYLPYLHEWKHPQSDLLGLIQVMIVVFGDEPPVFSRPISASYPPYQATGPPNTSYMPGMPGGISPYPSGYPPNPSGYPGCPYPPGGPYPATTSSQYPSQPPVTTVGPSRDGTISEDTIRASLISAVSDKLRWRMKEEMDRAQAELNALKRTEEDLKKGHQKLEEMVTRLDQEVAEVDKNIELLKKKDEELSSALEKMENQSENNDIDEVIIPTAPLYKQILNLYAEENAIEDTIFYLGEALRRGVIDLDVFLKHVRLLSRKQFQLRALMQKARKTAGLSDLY
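Steps: Tsg101 binding domain dispensed (10 uM final), compounds pinned in DMSO, FITC-labeled PTAP-motif peptide added (50 nM final); after 20 min binding at room temperature, polarization measured.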
Numbers stand for hits; ! = not active in a repeat; [ ] = dose if it differs, or a comment. Unless noted, the call rests on the fitted dose curve; in most records, active means well fitted curve in the direction sought with a large enough effect; inconclusive means small, poorly fitted or top-dose-only effect, or another doubt; inactive means no such curve, though single readings can be large; an effect the other way counts as inactive or inconclusive.

`COc1ccc(-c2cc(C(=O)Nc3ccccc3O)c3ccccc3n2)cc1OC` gave PINK1 expr mod inactive, SW480 rereplic inconclusive, KB-V1 cytotox inconclusive, KB-3-1 cytotox inactive, MCF10A rerep inactive and PTAP TSG101 blk inactive.
Screening CCOc1ccccc1C(=O)NC(C(=O)N(C)Cc1ccc2c(c1)OCO2)C(C)C (centres undefined) returned PINK1 expr mod inactive, SW480 rereplic inactive, KB-V1 cytotox inconclusive, KB-3-1 cytotox inactive, MCF10A rerep inactive and PTAP TSG101 blk inactive.
For CCOc1ccc(Nc2oc(-c3ccco3)nc2C#N)cc1 the results were PINK1 expr mod inactive, SW480 rereplic inactive, KB-V1 cytotox inactive, KB-3-1 cytotox inactive, MCF10A rerep inconclusive and PTAP TSG101 blk inactive.
Screening Nc1cc(=O)[nH]c(SCC(=O)Nc2cc(S(=O)(=O)N3CCCCCC3)ccc2Cl)n1 returned PINK1 expr mod inactive, SW480 rereplic inactive, KB-V1 cytotox inactive, KB-3-1 cytotox inactive, MCF10A rerep inconclusive and PTAP TSG101 blk inactive.
For COc1ccc(C2CC(c3ccccc3O)=NN2c2ccccc2)cc1 (centres undefined) the results were PINK1 expr mod inactive, SW480 rereplic 18µM, KB-V1 cytotox inactive, KB-3-1 cytotox inactive, MCF10A rerep 16µM and PTAP TSG101 blk inactive.
O=C(Nc1nc2ccccc2[nH]1)c1cccc(Br)c1 was read as PINK1 expr mod inactive, SW480 rereplic inactive, KB-V1 cytotox inconclusive, KB-3-1 cytotox inconclusive, MCF10A rerep inactive and PTAP TSG101 blk inactive.
Screening CCCn1cc(S(=O)(=O)c2cccc(Cl)c2)c(=O)c2cc(F)c(N3CCOCC3)cc21 returned PINK1 expr mod inactive.
Cc1ccc(CNc2oc(-c3ccc(COc4ccc(C)cc4)o3)nc2C#N)cc1 was read as PINK1 expr mod inactive, KB-V1 cytotox inactive and KB-3-1 cytotox inactive.
`Cc1nc2ccccc2n1CC(O)Cn1c2ccccc2c2ccccc21` (centres undefined) gave PINK1 expr mod inactive, SW480 rereplic inconclusive, KB-V1 cytotox inconclusive, KB-3-1 cytotox 18.4µM, MCF10A rerep inconclusive and PTAP TSG101 blk inactive.
Screening COc1ccc(OC)c(CNC(=O)c2ccccc2NC(=O)c2nsc3ccccc23)c1 returned PINK1 expr mod inactive, KB-V1 cytotox inactive and KB-3-1 cytotox inactive.
O=C(N/N=C/c1ccc(O)c2ncccc12)c1cccc(Br)c1 was read as PINK1 expr mod inconclusive, SW480 rereplic inconclusive, KB-V1 cytotox inconclusive, KB-3-1 cytotox 2.6µM, MCF10A rerep 18µM and PTAP TSG101 blk inactive.
For c1ccc(-c2nnc(-c3ccco3)n2-c2ccccc2)cc1 the results were PINK1 expr mod inactive, SW480 rereplic inactive, KB-V1 cytotox 18.4µM, KB-3-1 cytotox inactive, MCF10A rerep inconclusive and PTAP TSG101 blk inactive.
CCOP(=O)(OCC)C(NC(=O)Nc1cccc(Cl)c1)c1ccccc1 (centres undefined) was read as PINK1 expr mod inactive, SW480 rereplic inactive, KB-V1 cytotox inactive, KB-3-1 cytotox inactive, MCF10A rerep inconclusive and PTAP TSG101 blk inactive.
`CCCCCCCCCC[n+]1cccc2cc(Br)ccc21` gave KB-V1 cytotox inconclusive and KB-3-1 cytotox 1.3µM.
For COCCNC(=O)Cn1cc(S(=O)(=O)Cc2ccccc2Cl)c2ccccc21 the results were PINK1 expr mod inactive, KB-V1 cytotox inactive and KB-3-1 cytotox inactive.
`Cc1ccc(-c2csc3n[nH]c(=S)n23)cc1` gave PINK1 expr mod inactive, SW480 rereplic inactive, KB-V1 cytotox 11.6µM!, KB-3-1 cytotox inconclusive, MCF10A rerep inactive and PTAP TSG101 blk inactive.
COc1ccc(-c2nc(C(N)=O)c3[nH]c(=O)n(-c4cccc(Cl)c4)c3n2)cc1OC was read as PINK1 expr mod inactive, SW480 rereplic inactive, KB-V1 cytotox 7.3µM, KB-3-1 cytotox inconclusive, MCF10A rerep inconclusive and PTAP TSG101 blk inactive.
For O=c1c2oc3ccccc3c2n(Cc2cccc(F)c2)c(=O)n1Cc1ccco1 the results were PINK1 expr mod inactive, KB-V1 cytotox inactive and KB-3-1 cytotox inactive.
`Cc1cc2ccccc2n1CCNC(=O)c1ccc(S(=O)(=O)N2CCOCC2)cc1` gave PINK1 expr mod inactive, SW480 rereplic 16µM, KB-V1 cytotox inactive, KB-3-1 cytotox inactive, MCF10A rerep 3.7µM and PTAP TSG101 blk inactive.
For Clc1ccc2c(c1)C(C1=NCCN1)c1ccccc1CS2 (centres undefined) the results were PINK1 expr mod inconclusive, SW480 rereplic 1.3µM, KB-V1 cytotox 10µM, KB-3-1 cytotox 0.92µM, MCF10A rerep 1.6µM and PTAP TSG101 blk inactive.
CC(=O)c1ccc([N+](C)(C)C)cc1 was read as PINK1 expr mod inactive, KB-V1 cytotox inactive and KB-3-1 cytotox inactive.
COC(=O)c1ccc(CSc2nc3c([nH]c4ccccc43)c(=O)n2-c2cc(C)cc(C)c2)o1 was read as PINK1 expr mod inactive, KB-V1 cytotox inconclusive and KB-3-1 cytotox inactive.
CC1C2(C)OC(=N)C(C#N)(C(C)O2)C1(C#N)C#N (centres undefined) was read as PINK1 expr mod inactive, SW480 rereplic 1.3µM, KB-V1 cytotox inactive, KB-3-1 cytotox inactive, MCF10A rerep inconclusive and PTAP TSG101 blk inactive.
For CC(C)C(=O)NC(c1ccc(Cl)cc1Cl)c1ccc2cccnc2c1O (centres undefined) the results were PINK1 expr mod inactive, SW480 rereplic inconclusive, KB-V1 cytotox inactive, KB-3-1 cytotox inactive, MCF10A rerep inactive and PTAP TSG101 blk inactive.
Screening Cc1ccc(N(CC(=O)Nc2ccc(F)c(Cl)c2)S(=O)(=O)c2c(C)noc2C)cc1 returned PINK1 expr mod inconclusive, SW480 rereplic inactive, KB-V1 cytotox 18µM, KB-3-1 cytotox inconclusive, MCF10A rerep 12µM and PTAP TSG101 blk inactive.
For CC(=N)c1c(O)c2ccccc2oc1=O the results were PINK1 expr mod inactive, SW480 rereplic inactive, KB-V1 cytotox inactive, KB-3-1 cytotox inactive, MCF10A rerep inactive and PTAP TSG101 blk inactive.
Screening COc1cccc(C(=O)Nc2nc3ccccc3[nH]2)c1 returned PINK1 expr mod inactive, SW480 rereplic inactive[9.22 µM], KB-V1 cytotox inconclusive, KB-3-1 cytotox inconclusive, MCF10A rerep inactive and PTAP TSG101 blk inactive.
`CC(=O)Nc1cccc(OCc2ccc(S(=O)(=O)Cc3ccccc3)cc2)c1` gave PINK1 expr mod inactive, SW480 rereplic inactive, KB-V1 cytotox 18µM, KB-3-1 cytotox inactive, MCF10A rerep inactive and PTAP TSG101 blk inactive.
`CC1(C)OC2OC(C(=O)N/N=C/c3cc(Br)ccc3O)C3OC(C)(C)OC3C2O1` (centres undefined) gave PINK1 expr mod inactive, SW480 rereplic 16.4µM, KB-V1 cytotox 9.2µM, KB-3-1 cytotox inactive, MCF10A rerep inconclusive and PTAP TSG101 blk inactive.
`CCC(=NCCc1c(C)[nH]c2ccc(C)cc12)C1=C(O)CC(c2ccccc2)CC1=O` (centres undefined) gave PINK1 expr mod inactive, SW480 rereplic 2.6µM, KB-V1 cytotox inactive, KB-3-1 cytotox 0.73µM, MCF10A rerep inconclusive and PTAP TSG101 blk inactive.
